The record followed here is ChEMBL document CHEMBL1201862, “PubChem BioAssay data set” (2004).

Among all 400,000 compounds or so, about 2,100 (0.53%) were called active. Inconclusive results (about 14%) are left out. How the calls were made is not given here. The full list was thinned out, with actives kept by preference.

Sequence of Ataxin-2 (Homo sapiens) (Q99700 whole entry): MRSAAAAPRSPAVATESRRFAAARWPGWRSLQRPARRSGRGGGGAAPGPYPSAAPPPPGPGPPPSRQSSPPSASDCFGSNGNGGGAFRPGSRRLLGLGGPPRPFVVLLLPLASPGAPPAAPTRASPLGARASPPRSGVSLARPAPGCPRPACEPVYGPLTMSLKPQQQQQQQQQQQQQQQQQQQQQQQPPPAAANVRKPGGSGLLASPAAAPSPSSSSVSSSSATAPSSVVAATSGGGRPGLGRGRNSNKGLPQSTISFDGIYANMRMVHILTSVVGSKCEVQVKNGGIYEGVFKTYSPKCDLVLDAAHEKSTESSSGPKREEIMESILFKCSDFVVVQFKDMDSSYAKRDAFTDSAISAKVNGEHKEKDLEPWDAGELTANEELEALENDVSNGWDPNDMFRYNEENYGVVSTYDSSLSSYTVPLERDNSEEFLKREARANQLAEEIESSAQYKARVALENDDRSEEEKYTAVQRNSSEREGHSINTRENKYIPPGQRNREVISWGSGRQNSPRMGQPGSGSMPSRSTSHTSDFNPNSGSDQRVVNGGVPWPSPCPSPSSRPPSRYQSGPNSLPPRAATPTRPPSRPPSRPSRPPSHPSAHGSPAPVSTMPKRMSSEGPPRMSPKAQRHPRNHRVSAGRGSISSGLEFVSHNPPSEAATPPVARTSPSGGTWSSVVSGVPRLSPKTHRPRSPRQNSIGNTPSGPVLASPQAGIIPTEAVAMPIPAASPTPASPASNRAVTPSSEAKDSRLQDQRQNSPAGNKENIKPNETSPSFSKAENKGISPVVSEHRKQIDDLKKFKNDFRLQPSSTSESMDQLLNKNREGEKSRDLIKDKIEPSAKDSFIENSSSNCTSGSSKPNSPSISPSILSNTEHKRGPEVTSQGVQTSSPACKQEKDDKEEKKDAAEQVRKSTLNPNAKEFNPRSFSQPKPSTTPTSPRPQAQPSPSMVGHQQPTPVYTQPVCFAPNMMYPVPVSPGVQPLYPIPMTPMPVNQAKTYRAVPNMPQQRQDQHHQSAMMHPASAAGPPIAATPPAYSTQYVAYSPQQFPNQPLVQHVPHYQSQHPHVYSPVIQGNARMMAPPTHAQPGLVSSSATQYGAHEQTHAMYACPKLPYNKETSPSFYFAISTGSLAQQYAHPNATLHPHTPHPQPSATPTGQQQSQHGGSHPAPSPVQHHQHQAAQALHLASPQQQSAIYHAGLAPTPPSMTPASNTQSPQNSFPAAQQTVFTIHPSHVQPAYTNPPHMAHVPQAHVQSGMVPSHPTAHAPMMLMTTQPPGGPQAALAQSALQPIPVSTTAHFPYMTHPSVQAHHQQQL

This test addresses Ataxin-2 (Homo sapiens) (UniProt Q99700). Nature of the test: qHTS for Inhibitors of ATXN expression. In kind it is functional. (In general: Quantitative high-throughput screening tests each substance at several concentrations.)
As for `CCCCn1c(CNC(=O)C23CC4CC(CC(C4)C2)C3)nnc1SCC(=O)Nc1ccc(C)cc1`, the Potency is 35.5 µM (active). `Cc1ccc2nc3c(cc(C(=O)NCc4ccccc4)c(=N)n3CCCn3ccnc3)c(=O)n2c1`: the Potency result was “inactive”. Consider `Fc1ccc(-[n+]2nc(Nc3ccccc3)sc2-c2c(Cl)cccc2Cl)cc1`, for which the Potency is 20 µM (active). As for `COc1ccc(Nc2ccnc(Nc3ccc(OC)cc3)n2)cc1`, the entry is “inactive”; as for `CC[C@H](C)/C=C(C)/C=C/C1=CC2=CC(=O)[C@]3(C)OC(=O)[C@@H](C(C)=O)[C@@H]3C2=CO1`, “inactive”; as for `Cc1cc(NC(=O)CCC(=O)N(C(C(=O)NC(C)(C)C)c2ccccc2Cl)C(C)(C)C)no1` (centres undefined), “inactive”. As for `N#C/C(=C/c1ccc(F)cc1)c1nnc(NC(=O)c2ccccc2)s1`, the entry is “inactive”; as for `COc1ccc(-c2nnc(-c3ccccc3)o2)cc1OC`, “inactive”; as for `O=C(NC1CCCC1)c1cc2c(=O)n3ccccc3nc2s1`, “inactive”. Regarding `Cn1c(=O)c2nc(NCc3ccccc3)cnc2n(C)c1=O`, the Potency entry was “inactive”.

Consider `COc1cccc(C(=O)Oc2ccc3ccc(=O)oc3c2)c1`, for which the Potency entry is “inactive”. On to `CN[C@H]1C[C@H]2c3[nH]c4ccc(-c5cccc(C)c5)cc4c3CCN2C[C@H]1[C@H](C)O`, for which the Potency is 39.8 µM (active). As for `O=S(=O)(c1ccc(Cl)cc1)N(Cc1cccnc1)Cc1cc2ccccc2nc1O`, the figure is 25.1 µM (active); as for `COc1cccc(NC=C2C(=O)CCCC2=O)c1`, “inactive”; as for `Cc1ccc(C2=CC(c3ccccc3)n3ncnc3N2)cc1` (centres undefined), “inactive”. As for `CCOC(=O)c1cc2c(=O)n3ccccc3nc2n(Cc2ccco2)/c1=N\C(=O)c1ccccc1Br`, the entry is “inactive”; as for `Clc1cccc(-c2nc(NCCCN3CCOCC3)c3ccccc3n2)c1`, “inactive”. As for `CCCc1nnc(NC(=O)c2nc(S(=O)(=O)Cc3ccc(C)cc3)ncc2Cl)s1`, the figure is 39.8 µM (active); as for `CC(=O)c1c(COC(=O)c2ccc(C)cc2)nc2ccccc2[n+]1[O-]`, “inactive”; as for `COc1ccc(NC(=O)Cc2nnc(SCC(=O)NC3=NCCS3)n2C)cc1`, “inactive”. For the molecule `COc1ccc(C(NC(=O)C2CCN(CCOc3ccc(Cl)cc3Cl)CC2)c2ccccc2C)cn1` (centres undefined), the Potency is 31.6 µM (active). As for `CSCCC(NC(=O)COc1ccccc1)C(=O)N(C)Cc1c(F)cccc1Cl` (centres undefined), the entry is “inactive”; as for `CCC(C)N1CCC2(CC1)N=c1c3c(O)c4c(O)c(C)c5c(c4c1=N2)C(=O)[C@@](C)(OC=C[C@H](OC)[C@@H](C)[C@@H](OC(C)=O)[C@H](C)[C@H](O)[C@H](C)[C@@H](O)[C@@H](C)C=CC=C(C)C(=O)N3)O5` (some centres undefined), 22.4 µM (active); as for `C/C(=N\Nc1ccc([N+](=O)[O-])cc1)c1ccco1`, “inactive”. Regarding `COc1ccc(CNC(=O)C(C#N)c2nc3ccccc3nc2N2CCCC2)cc1` (centres undefined), the Potency entry was “inactive”. For the molecule `O=C1C=CC(=O)N1c1ccc(OC(F)F)cc1`, the Potency is 39.8 µM (active). As for `CCOC(=O)c1cc2c(=O)n3ccccc3nc2n(Cc2ccco2)/c1=N\C(=O)c1ccc(F)cc1`, the entry is “inactive”; as for `Cc1sc2nc(C(C)C)nc(SCC(=O)N3CCN(C(=O)c4ccco4)CC3)c2c1C`, 39.8 µM (active); as for `Cn1c(=O)oc2cc(S(=O)(=O)N3CCCC3)ccc21`, “inactive”. Consider `O=C(CCSc1ccc(Cl)cc1)Nc1cccnc1`, for which the Potency entry is “inactive”. As for `CCOC(=O)c1c(NC(=O)c2ccc(S(=O)(=O)N3CCC(C)CC3)cc2)sc2c1CCN(CC)C2`, the entry is “inactive”; as for `CCCCNC(=O)c1ccc(/C=C2\Oc3ccccc3N(C)C2=O)cc1`, “inactive”; as for `COc1cc(/C=C\C(=O)Nc2cc(=O)n(C)c(=O)n2C)cc(OC)c1OC`, “inactive”.

As for `Sc1nc(-c2ccccc2)cn1/N=C/c1ccccc1Br`, the Potency result is “inactive”. As for `N#CC1=C(N)OC2=C(CC/C2=C\c2ccccc2)C1c1ccccc1` (centres undefined), the entry is “inactive”. As for `O=C(Nc1ccccc1)c1cc(S(=O)(=O)Nc2cccnc2)ccc1Cl`, the entry is “inactive”; as for `C[C@H](O)[C@@H]1CN2CCc3c([nH]c4ccccc34)[C@@H]2C[C@@H]1N(C)C(=O)OCc1ccccc1`, “inactive”. As for `O=S(=O)(CCN1CCN(c2ccccn2)CC1)c1ccc(F)cc1`, the Potency result is “inactive”. As for `Cc1ccc(NCC(=O)N/N=C/c2cccc(Br)c2)cc1`, the entry is “inactive”. As for `Oc1ccc(C23CC4CC(CC(C4)C2)C3)cc1O`, the figure is 39.8 µM (active); as for `CSc1ccc(CN(C)Cc2nc(O)c3ccccc3n2)cc1`, “inactive”; as for `CC(C)(C)c1ccc(OCC(=O)Nc2cccc(S(=O)(=O)NC3=NCCCCC3)c2)cc1`, “inactive”. On to `CC(C)C[C@H](NC(=O)c1[nH]cnc1C(=O)N1CCN(C(=O)OC(C)(C)C)CC1)C(=O)OCc1ccccc1`, for which the Potency was 35.5 µM (active). Consider `O=C(O)CSCC(=O)NCc1c(Cl)cccc1Oc1ccccc1`, for which the Potency result was “inactive”. With `Cn1c(SCC(=O)NCC2CCCO2)ncc(C(=O)Nc2ccc(Cl)cc2)c1=O` (centres undefined), the Potency is 35.5 µM (active). As for `Cc1nccc2cc3[nH]c4ccccc4c3cc12`, the entry is “inactive”. As for `CC(=O)Oc1cc2oc(=O)cc(C)c2cc1Cl`, the entry is “inactive”; as for `COc1cccc(/C=N/NC(=O)c2cnn(-c3ccccc3)c2N)c1`, “inactive”; as for `Cc1cc(C)c(C#N)c(SCC(=O)Nc2nonc2N)n1`, “inactive”. As for `COc1cc(NC(=O)C2CC(c3cccc(Br)c3)=NO2)cc(OC)c1OC` (centres undefined), the entry is “inactive”. With `CCN=c1ccc(Br)cc(C(=O)/C=C/c2ccc(Cl)cc2)c1O`, the Potency is 31.6 µM (active). As for `CSCCC1NC(=O)N(CC(=O)Nc2ccc(Br)cc2Br)C1=O` (centres undefined), the entry is “inactive”; as for `Cc1ccsc1/C=C1\Oc2cc(O)ccc2C1=O`, “inactive”; as for `COc1cccc(N=Nc2ccc3cccnc3c2O)c1`, 11.2 µM (active). As for `Cc1nc2ccccc2nc(C)c1=NOCc1cccc(F)c1`, the entry is “inactive”; as for `NC(=O)c1nsc(C(=O)N(c2ccccc2F)C(C(=O)NCc2ccccc2)c2ccc(O)cc2)c1N` (centres undefined), “inactive”; as for `CC(=O)Nc1ccc(/C(C)=N/Nc2nc(Nc3ccccc3)nc(N3CCOCC3)n2)cc1`, “inactive”. With `CCc1cc(CNC(=O)CC2C(=O)NCCN2Cc2ccc(-c3ccccc3)cc2)on1` (centres undefined), the Potency was 35.5 µM (active). Turning to `O=C(Nc1ccc(NC(=O)C2CC2)nc1)c1cnccn1`, the Potency entry is “inactive”. Regarding `CCN(CC)c1ncnc2c1cnn2Cc1ccc(Cl)cc1`, the Potency entry was “inactive”.

As for `COc1ccccc1CNC(=O)Cc1cc(O)nc(O)n1`, the Potency result is “inactive”. On to `O=C(O)COc1c(Cl)cc(/C=C2/NC(=O)NC2=O)cc1Br`, for which the Potency result was “inactive”. Regarding `Cc1ccc(S(=O)(=O)Nc2nc3n(n2)C(c2ccc(Cl)cc2)C=C(c2ccccc2)N3)cc1` (centres undefined), the Potency entry is “inactive”.

Consider `Cc1ccc(-c2nnc(NC3CCCCC3)c3ccccc23)cc1S(=O)(=O)N1CCN(C)CC1`, for which the Potency is 11.2 µM (active). As for `O=c1ccc2cc(O)c(O)cc2o1`, the entry is “inactive”; as for `Cc1ccc(NC(=O)c2sc3nc(C)cc(C)c3c2N)cc1`, “inactive”. As for `CSC(SC)=C(C#N)C(=O)c1ccccc1`, the figure is 39.8 µM (active); as for `COc1ccc(-c2cc(C(F)(F)F)n3ncc(C(=O)NCC4CCCO4)c3n2)cc1` (centres undefined), “inactive”; as for `O=C(COC(=O)c1c2c(nc3ccccc13)/C(=C/c1ccco1)CC2)NC1CCCC1`, “inactive”. As for `CCOC(=O)CC1c2nc3ccccc3cc2CN1C(=O)OCC` (centres undefined), the entry is “inactive”. Consider `Cc1ccc(Nc2c(-c3ccsc3)nc3cccc(C)n23)cc1`, for which the Potency was 25.1 µM (active). As for `Cc1[nH]c2ccccc2c1C(c1ccccc1)c1cccs1` (centres undefined), the figure is 39.8 µM (active). As for `CCc1cc2c(CN3CCN(CC)CC3)cc(=O)oc2cc1O`, the entry is “inactive”.

In the case of `Cc1cc2nc3c(=O)n(Cc4ccccc4)c(=O)[nH]c3nc2cc1N`, the Potency result is “inactive”. As for `N=c1c(C(=O)NCC2CCCO2)cc2c(=O)n3ccccc3nc2n1Cc1ccccc1` (centres undefined), the entry is “inactive”; as for `O=CNc1ccc2c3c(cccc13)-c1ccccc1-2`, “inactive”. Take `Cc1ccc(S(=O)(=O)NCc2c(-c3ccccc3)noc2C)cc1`: the Potency entry is “inactive”. Turning to `O=C(C#Cc1ccccc1)c1ccc([N+](=O)[O-])cc1`, the Potency was 25.1 µM (active).

As to `OC1=C2C(=Nc3ccccc3SC2c2ccc(C(F)(F)F)cc2)c2ccccc21` (centres undefined), the Potency was 31.6 µM (active). In the case of `CC(=O)Nc1ccc(CNc2nc(NCCN(C)C)nc3cc(-c4ccccc4)sc23)cc1`, the Potency is 31.6 µM (active). As to `COc1ccc(/C=N/NC(=O)CCn2nnc3ccccc32)cc1`, the Potency result was “inactive”. As for `CCCn1/c(=N\C(C)=O)c(C(=O)OCC)cc2c(=O)n3ccccc3nc21`, the entry is “inactive”; as for `N#CC1=C(N)Oc2cc(O)ccc2C1c1ccc(Br)s1` (centres undefined), “inactive”; as for `CCCNC(=O)c1ccc2c(O)c(O)c(-c3ccc(C)cc3)nc2c1`, “inactive”.

`Nc1c(S(=O)(=O)c2ccccc2)c2nc3ccccc3nc2n1/N=C/c1cccc(O)c1`: the Potency was 39.8 µM (active).

As for `CCn1c(SCC(=O)Nc2cccc(Cl)c2)nnc1-c1nonc1NC(C)=O`, the Potency entry was “inactive”. As to `NC(Cc1ccc(F)cc1)c1csc(Nc2ccc(C(=O)c3ccccc3)cc2)n1` (centres undefined), the Potency was 39.8 µM (active). As for `Cc1ccccc1N1CC(c2nc3ccccc3n2CCC2CCCCC2)CC1=O` (centres undefined), the figure is 35.5 µM (active); as for `CC(=O)c1cccc(NC(=O)CC2SC(N/N=C/c3ccccc3)=NC2=O)c1` (centres undefined), “inactive”.

As to `C[C@@H]1CN([C@@H](C)CO)S(=O)(=O)c2ccc(C#Cc3cccc(F)c3)cc2O[C@H]1CN(C)S(=O)(=O)c1cn(C)cn1`, the Potency is 39.8 µM (active). As to `COc1ccc(NC(=O)CSc2nc(C)cs2)c(OC)c1`, the Potency entry was “inactive”. As for `COc1cc(OC)cc(C(=O)NC(C(=O)NCCc2ccccn2)C(C)C)c1` (centres undefined), the entry is “inactive”. In the case of `CN(C)c1ccc(-c2cc3ccccc3c(=O)o2)cc1`, the Potency result was “inactive”. As for `CC(=O)c1cccc(NC(=O)/C=C/c2ccc([N+](=O)[O-])s2)c1`, the figure is 5.97 µM (active).
